Several values for one entry are separate records, joined by “and”; a condition that tells them apart may be missing. Equal values may be shown once. Hit rate of the full screen: of about 260,000 compounds, about 2,200 (0.85%) were called active.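 Rule for the calls: active = compounds whose cAMP rise, as percent of the full-agonist control response, exceeds 60; inactive = the rest.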 Only a selection was taken, and actives are over-represented in it overall. Where a structure was tested more than once in an assay, its records may differ in their call.
Target: Prostaglandin E2 receptor EP2 subtype (Homo sapiens) (UniProt P43116)
Sequence (P43116 whole entry, looked up): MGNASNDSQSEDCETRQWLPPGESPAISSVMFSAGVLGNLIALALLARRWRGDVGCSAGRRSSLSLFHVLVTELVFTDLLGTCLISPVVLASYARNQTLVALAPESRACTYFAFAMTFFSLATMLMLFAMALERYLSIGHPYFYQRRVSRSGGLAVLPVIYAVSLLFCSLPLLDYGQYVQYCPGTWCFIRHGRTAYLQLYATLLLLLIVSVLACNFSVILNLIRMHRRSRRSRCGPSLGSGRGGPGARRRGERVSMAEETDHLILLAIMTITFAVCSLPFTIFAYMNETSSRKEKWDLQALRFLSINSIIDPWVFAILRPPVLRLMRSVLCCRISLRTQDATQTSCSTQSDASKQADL
Assay: EP2 receptor modulators, cAMP readout, primary screen, cell-based, HTRF cAMP, PGE2 stimulation (AID 940);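 note: rat C6 glioma line stably carrying human EP2 under a CMV promoter; the protocol text gives 20 µM as final concentration; 100% = response of wells given 1 µM PGE2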
Settings: EP2-expressing cells, cAMP HTRF FRET, PGE2 co-stimulation; at 25 µM; stronger effect = higher value

induction, active:
CCCCCn1c(SCCC(C)C)nc2c1c(=O)[nH]c(=O)n2C 69.2%
CC1=CC(C)(C)N(C(=O)CSc2nnc(-c3ccccc3)o2)c2ccc(C)cc21 61.5%
CCOc1ccc(/C=N/NC(=O)CSc2ccccn2)cc1O 65.8%
COc1cccc(-c2cnc(OC(C)(C)C)nc2OC(C)(C)C)c1 62%
C=C(C)CC(Nc1ccc(C)cc1)c1ccco1 (centres undefined) 61.3%
CCC(=O)OCc1c(C(F)(F)F)nn(C)c1Oc1cccc(C(F)(F)F)c1 62.3%
O=c1c2ccccc2nc2n1C1(CCCCC1)Cc1ccccc1-2 68.8%
CC1(C)Cc2nc3sc4c(SCC(=O)NC(c5ccccc5)c5ccccc5)ncnc4c3cc2CO1 70.1%
CCc1cc2ccccc2nc1SCC(=O)Nc1ccccc1Br 65.9%
COc1ccccc1NC(=S)N1CCN(C(c2ccccc2)c2ccccc2)CC1 61.4%
COC(=O)c1ccc(S(=O)(=O)NCc2ccccc2)n1C 70.4%
C/C(Cl)=C\CSc1nc(N2CCOCC2)c2c(c1C#N)CC(C)(C)OC2 67.7%
Cc1cccc2cc(CN(Cc3cccs3)Cc3nnnn3C3CCCCC3)c(=O)[nH]c12 70.9%
Cc1cc(NC(=O)CN2CCCC(C)C2)n(-c2nc3ccccc3s2)n1 (centres undefined) 77.7%
CC1(C)CC2CC(C)(CN2c2ncnc3ccc(Br)cc23)C1 (centres undefined) 70%
O=c1c2ccccc2c(-c2ccc(Br)cc2)nn1Cc1ccccc1 71.6%

induction, 46.2% (inactive) and 68.4% (active):
O=c1[nH]c(CSc2ncc(-c3ccc(F)cc3)n2Cc2ccco2)nc2ccccc12

induction, inactive:
COc1ccccc1NC(=O)COc1ccc(/C=C/C2=CCN(C)CC2)cc1OC -73.1%
COc1ccccc1NC(=S)N1CCC(NC(=O)C23CC4CC(CC(C4)C2)C3)CC1 -21% and -7.94%
CC(C)(C)c1nn(-c2ccc(F)cc2)c2[nH]c(=O)c(CNCCc3ccncc3)cc12 -25.4%
CCOC(=O)c1c(CN2CCOCC2)nc2ccc(Cl)cc2c1-c1ccccc1 22.7%
CC1(C)CCC[C@@]2(C)C1[C@@H](O)C[C@]1(C)C2CC[C@@H]2[C@@]3(C)CC[C@H](C(C)(C)O)[C@@H]3CC[C@@]21C (some centres undefined) 16.7%
COc1ccc2[nH]c(=O)c(CN(C3CCCC3)C(c3nnnn3Cc3ccccc3)C(C)C)cc2c1 (centres undefined) 40.1%
Cc1cc(C)nc(N2CCC(C(=O)NCC(N)=O)CC2)n1 -4.46%
O=C(Cn1nc(-c2ccncc2)oc1=O)N1CCCCC1 -10.9%
COc1ccc(Cn2nnnc2CN(Cc2cc3cc(C)ccc3[nH]c2=O)C2CCCCC2)cc1 30.9%
CC1CCN(c2nc3c(c(=O)[nH]2)CCN(Cc2c(O)ccc4ccccc24)C3)CC1 -22.9%
O=C(Nc1cccc2ccccc12)C1CCN(C(=O)c2cccc(Cl)c2)CC1 -52%
Cn1c(=O)[nH]c(=O)c2c1nc(NCCCO)n2Cc1cccc2ccccc12 22%
COc1ccccc1Cc1nnc(NC(=O)c2cnc(SC)nc2)s1 -0.63%
Cc1sc2ncnc(NCC(=O)O)c2c1C 2.64%
CC(C)NC(=O)CN1N=C(c2ccccc2)Cn2c(cc3ccccc32)C1=O -36.4%
Cc1cc(C)cc(NS(=O)(=O)c2ccc(Oc3ncc(C(F)(F)F)cc3Cl)cc2)c1 57.5%
c1csc(-c2cn3c(n2)SCC3)c1 -16.2%
CCn1c(C)nnc1SCC(=O)Nc1ccc(Br)cc1 -1.86%
COC(=O)C1NN=C(C(=O)c2ccc(Br)cc2)C1c1cccc(Br)c1 (centres undefined) 0.95%
COc1ccc2[nH]c(=O)c(CN(CCCO)C(=S)NCCCN(C)C)cc2c1 -11.3%
Cn1c(-c2ccc(F)cc2)cnc1SCC(=O)NCc1ccco1 -17% and -3.43%
Cc1ccc(NC(=O)CSc2nccc(=O)[nH]2)c(C)c1 -21.1%
COc1cc(OC)c(NC(=O)c2ccc(Br)o2)cc1Cl -17.9%
CC(C)(C)C(=O)c1cn(CC(=O)N2CCCCC2)c2ccccc12 -9.2%
CCOc1ccc(-c2nc(-c3cc4ccccc4[nH]c3=O)no2)cc1 -8.73%
Cc1cc(C)c2cc(C(c3nnnn3C(C)(C)C)N3CCCc4ccccc43)c(=O)[nH]c2c1 (centres undefined) 26.2%
Cc1ccc2cc(CN(Cc3ccccc3)C(c3nnnn3C3CCCCC3)C(C)C)c(=O)[nH]c2c1C (centres undefined) 45.6%
Cc1cc(CN2CCc3c(nc(N4CCCC4)[nH]c3=O)C2)c(C)n1-c1cccnc1 -32.9%
COc1ccc(OC)c(C(=O)CSc2ncnc3c2cnn3-c2ccccc2C)c1 44.3%
CCCOc1ccc(C2C(C(=O)Nc3ccccc3OC)=C(C)Nc3ncnn32)cc1 (centres undefined) 2.41%
Cc1ccccc1OCCCC(=O)Nc1nnc(C2CCCCC2)s1 -40.5%
O=C(CSc1nnc2c(n1)[nH]c1ccc(F)cc12)Nc1cccc2ccccc12 -43.9%
OC[C@H]1O[C@@H](n2cnc3c(N[C@H]4CC5CCC4C5)ncnc32)[C@H](O)[C@@H]1O (some centres undefined) 0.16%
CN(C(=O)CSc1nc(C2CC2)nc2ccccc12)c1nc(-c2ccccc2)cs1 0.29%
COCCn1c(=O)n(CC(=O)N2CCN(c3ccccc3F)CC2)c2cccnc21 0.09%
CCn1c(Cc2ccccc2)nnc1SCc1nc2ccccc2c(=O)[nH]1 2.09%
CC1(C(=O)N(CC(=O)NCc2ccc(F)cc2)C2CCCC2)CC(=O)N=C2C=CC=CN21 (centres undefined) -9.59%
O=c1c2ccccc2c(-c2ccc(F)cc2)nn1-c1ccc(C(F)(F)F)cc1 47%
Cc1ccccc1-n1c(SCC(=O)N2CCCCCC2)nnc1-c1cccnc1 -15.5%
Cc1cc2ccccc2nc1SCC(=O)Nc1ccccc1F 39.1%
CCS(=O)(=O)N1CCN(c2nc3ccccc3s2)CC1 -84.9%
O=C(NCC1CCCO1)C(=O)Nc1cc(Cl)cc(Cl)c1 (centres undefined) -89.4%
CCCn1c(=O)[nH]c2c(C(N)=O)nc(-c3ccccc3F)nc21 -12.9%
NC(=O)COc1ccc(NC(=O)c2ccccc2-c2ccccc2)cc1 -20.6%
CCOC(=O)C(=O)Nc1sc(C(=O)Nc2cc(C)ccc2C)c(C)c1C(=O)OC -1.65%
CC(C)(C)OC(=O)N1CCC[C@H]1C(=O)c1nc2ccccc2s1 19.4%
COc1cccc(CN2CCC(C(=O)NC(C)(C)C)CC2)c1O -12.3%
CS(=O)(=O)N1CCCc2cc(C(O)CN3CCN(c4cnccn4)CC3)ccc21 (centres undefined) -3.55%
COc1ccc(C2CC(c3cccs3)=NN2c2ccccc2)cc1 (centres undefined) 21.6%
CCC(c1nnnn1C(C)(C)CC)N(Cc1cccs1)Cc1cc2ccc(C)c(C)c2[nH]c1=O (centres undefined) 48.5%
CN(C(=O)Cc1ccccc1F)c1nc2c(s1)CCc1occc1-2 -25.4%
Cc1occc1-c1nn(C2CCN(S(=O)(=O)N(C)C)CC2)c(=O)o1 -53%
CC(=O)Nc1c[nH]c(=O)[nH]c1=O -5.98%
CCn1c(CSc2nc(C)cc(C)n2)nnc1SCC(=O)Nc1cccc(C(F)(F)F)c1 -10.6%
COc1cccc(-c2nc3cc(C)ccc3o2)c1 3.47%
CCN1c2ncccc2C(=O)NC12CCN(C(=O)c1cccc3c1C(=O)N(C)C3)CC2 -5.04%
Cc1nn(CC(=O)Nc2ccc(C#N)cc2)c(C)c1[N+](=O)[O-] 40.4%
CCOC(=O)C1=C(c2ccccc2)NC(=S)NC1c1ccc(Cl)cc1 (centres undefined) 47.1%
CCc1nc(C)ccc1OCC(=O)N(CC)CC 8.52%
O=C(CS(=O)(=O)c1cn(Cc2cccc(F)c2)c2ccccc12)N1CCCCC1 -10.4%
S=C1Nc2cc(Cl)ccc2Sc2ccccc21 11.7%
O=C(CSc1nc(-c2ccco2)cc(C(F)(F)F)n1)Nc1ccc(Cl)cc1Cl -110%
O=C(NCCO)C(=O)NCC1COc2ccccc2O1 (centres undefined) -12.4%
CCCC(=O)Nc1ccc(Cl)c(NC(=O)c2ccc(Br)o2)c1 6.2%
CN(C)CCOc1ccc(Cl)cc1C(C)(C)C -0.86%
CCOc1ccc2[nH]c(=O)c(CN(Cc3ccccc3)Cc3nnnn3C3CCCC3)cc2c1 -7.93%
COc1ccc(NCc2nnc(SCC(=O)Nc3ccc(C)cc3)n2C)cc1 8.87%
COc1ccc2nc(C)cc(SCC(=O)Nc3ccccc3Br)c2c1 -51.4%
C=CCn1c(=O)c(C(=O)Nc2cccc(C)n2)c(O)c2ccccc21 2.07%
O=C(Nc1cc(Cl)cc(Cl)c1)C1CCN(C(=O)c2cccs2)CC1 -118%
C=CCn1c(SCC(=O)Nc2ccccc2F)nc2sc(C)c(C)c2c1=O -87.9%
CCc1cc(-c2n[nH]c(=S)n2CC(C)C)cs1 -1.28%
CSc1nc(O)c(C2CCCCC2)c(=O)[nH]1 -1.22%
O=C(CN1C(=O)C2CCCN2S(=O)(=O)c2ccccc21)NCCc1ccccc1 (centres undefined) -13.3%
CC(C)[C@H](Cn1nc(-c2cccs2)ccc1=O)NC(=O)Cn1cnc2ccccc2c1=O -6.72%
CCn1c(SCC(=O)Nc2ccc(C)cc2C)nnc1C(C)C -31.6%
COc1ccc(-c2nnn(CC(=O)Nc3ccc(F)cc3F)n2)cc1OC -72%
